Sampled rows, rich in hits. Any-hit rate of the full collection: about 2.9%.
EP2 mod: EP2 receptor modulators, cAMP readout, primary screen, cell-based, HTRF cAMP, PGE2 stimulation; Prostaglandin E2 receptor EP2 subtype (Homo sapiens), P43116; EP2-expressing cells, cAMP HTRF FRET, PGE2 co-stimulation; induction, % at 25 µM; 0.83% of 260,000 active;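 active = compounds whose cAMP rise, as percent of the full-agonist control response, exceeds 60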;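 also: rat C6 glioma line stably carrying human EP2 under a CMV promoter; the protocol text gives 20 µM as final concentration; 100% = response of wells given 1 µM PGE2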
RAM inhibit: inhibitors of the yeast RAM network, primary screen, dse1pr::URA3 reporter, 5-FOA selection | S. cerevisiae dse1pr::URA3 reporter, 5-FOA growth OD615, 2 d; analog-sensitive cbk1-as2 kinase mutant strain | inhibition, % at 50 µM | 1.8% of 190,000 active | AID 868, 2007;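 active = inhibition above a set limit, 3 SD over mean compound inhibition, cut at about 8.4% in these data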;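 also: 0% = DMSO-only wells with no growth and 100% = 10 µM 1-NA-PP1 full growth; inhibition rescues growth on 5-FOA so higher OD means more RAM inhibition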
SKN-1 inh: suppressors of acrylamide-induced Pgst-4::GFP reporter in worms, primary screen, SKN-1 inhibitor project, whole organism, uHTS, GFP/RFP fluorescence ratio, strain VP596; C. elegans VP596 Pgst-4::GFP/RFP ratio, 24 h; inhibition, % at 21.8 µM; 0.49% of 360,000 active; AID 624304, 2012;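 active = interference check ratio from 0.5 to 1.5 plus GFP to RFP signal ratio inhibition reaching or exceeding a fixed threshold, cut at about 30% in these data, passing the limit was not always enough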
Rev-erbA mod: modulators of Rev-erb alpha DNA binding, primary screen, biochemical, FITC-DNA, fluorescence polarization, uHTS; 0.79% of 370,000 active; AID 1259318, 2017; activity, % at 10 µM; Rev-erbα–FITC-DNA binding, 90 min; Nuclear receptor subfamily 1 group D member 1 (Homo sapiens), P20393;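 active = activity above about 14%, limit read from the data; passing the limit was not always enough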;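 also: 0% = DMSO wells with 35 nM protein and 100% = DMSO wells with 750 nM protein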
Target sequence (P20393 whole entry, looked up): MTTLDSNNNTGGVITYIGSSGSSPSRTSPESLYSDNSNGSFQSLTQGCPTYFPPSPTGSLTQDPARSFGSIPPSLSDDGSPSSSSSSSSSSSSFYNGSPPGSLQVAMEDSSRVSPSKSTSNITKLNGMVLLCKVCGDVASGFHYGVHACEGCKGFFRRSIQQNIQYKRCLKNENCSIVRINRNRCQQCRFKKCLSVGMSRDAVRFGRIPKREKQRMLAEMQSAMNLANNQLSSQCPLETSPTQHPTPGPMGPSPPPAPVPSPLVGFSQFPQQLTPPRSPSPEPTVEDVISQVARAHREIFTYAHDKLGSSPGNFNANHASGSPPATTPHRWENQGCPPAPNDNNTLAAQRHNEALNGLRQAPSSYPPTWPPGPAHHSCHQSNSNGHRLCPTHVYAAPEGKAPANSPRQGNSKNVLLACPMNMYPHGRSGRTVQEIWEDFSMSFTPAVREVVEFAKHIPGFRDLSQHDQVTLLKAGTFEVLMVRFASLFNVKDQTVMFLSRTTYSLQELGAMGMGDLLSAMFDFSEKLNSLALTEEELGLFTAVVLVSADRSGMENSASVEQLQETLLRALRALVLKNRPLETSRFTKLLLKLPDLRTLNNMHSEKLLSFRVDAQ
EP2 antag: human EP2 receptor antagonists, primary screen, TR-FRET cAMP, C6 glioma cells | Prostaglandin E2 receptor EP2 subtype (Homo sapiens), P43116 | C6 glioma cells expressing human EP2; cells stimulated with saturating PGE2 | inhibition, % at 25 µM | 0.52% of 260,000 active | AID 1422, 2008;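 active = percent inhibition above 40 after rounding to a whole number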;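 also: rat C6 glioma host cells with rolipram phosphodiesterase inhibitor present; the protocol text gives 20 µM as final concentration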
PG9 Ab binder: binders of HIV-1 gp120 antibody PG9, primary screen, biochemical, TR-FRET. AID 624416, 2012. inhibition, % at 6.7 µM. HIV-1 gp120 / PG9 antibody interaction. TR-FRET gp120-PG9 antibody binding. 0.43% of 360,000 active; in the data active = inhibition above about 8.5%
PG9 bind confirm: binders of anti-gp120 antibody PG9, confirmation, biochemical, TR-FRET | 90% of 1,500 active | AID 651571, 2012 | TR-FRET PG9 antibody binding | inhibition, % at 6.7 µM | shares compounds with PG9 Ab binder; in the data active = inhibition above about 9%
PGV04 Ab binding: binders of control antibody PGV04, counter-screen for PG9 antibody binder project, biochemical, TR-FRET, distinct HIV envelope site; shares compounds with PG9 Ab binder; TR-FRET PGV04 antibody-gp120 binding; inhibition, % at 6.7 µM; 95% of 1,500 active; in the data active = inhibition above about 9.5%
PG9 bind DR: small-molecule binders of antibody PG9, dose response, biochemical, TR-FRET, HIV-1 gp120 antibody. shares compounds with PG9 Ab binder. TR-FRET PG9 antibody-gp120 binding inhibition. IC50, µM. 95 tested, under 10 active; in the data active = IC50 below about 10 µM
PGV04 binding DR: binders of control antibody PGV04, dose response, counter-screen for PG9 antibody binder project, biochemical, TR-FRET, distinct HIV envelope site | TR-FRET binding to control antibody PGV04 | 20% of 95 active | shares compounds with PG9 Ab binder | IC50, µM
PG126 binding DR: binders of control antibody PG126, dose response, counter-screen for PG9 antibody binder project, biochemical, TR-FRET, distinct HIV envelope site. IC50, µM. 20% of 95 active. shares compounds with PG9 Ab binder. TR-FRET binding to antibody PG126, counterscreen
NR1D1 mod conf: modulators of Rev-erb alpha DNA binding, confirmation, biochemical, FITC-DNA, fluorescence polarization, single point; shares compounds with Rev-erbA mod; 90 min; activation, % at 25 µM; 61% of 3,000 active;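 active = activation at or above a set limit, or at least 3 SD above the negative control mean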;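 also: 0% = 35 nM protein with DMSO and 100% = 750 nM protein high control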
RORg DNA counter: modulation of RORgamma DNA binding, dose response, counter-screen for Rev-erb alpha modulator project, biochemical, fluorescence polarization, FITC-DNA; shares compounds with Rev-erbA mod; purified RORgamma protein-FITC-DNA binding; IC50, µM; 8% of 910 active;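 active = Compounds whose fitted half-maximal concentration for disrupting protein-DNA binding is below 10 micromolar; the record names Rev-erb in its text, so the target is in doubt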
An asterisk follows results filed as active; i = inactive; . = not tested or not shown. Rule as the data show it, unless noted: active = IC50 below about 9 µM; inactive = the rest.

SMILES	EP2 mod	RAM inhibit	SKN-1 inh	Rev-erbA mod	EP2 antag	PG9 Ab binder	PG9 bind confirm	PGV04 Ab binding	NR1D1 mod conf	others
COc1cccc(CN2CCN(CC(=O)N3CCOCC3)[C@@H](C)C2)c1	2.7	.	.	.	.	.	.	.	.
COC(=O)c1cc(C#N)c(NCc2ccccc2)nc1C	28.1	2.8	-19.3	0.4	15.9	-4.4	.	.	.
N#Cc1cc2c(nc1SCc1ccccc1)CCCC2	22.8	7.7	1.4	27.5*	27.3	36.1*	44.2*	75.7*	20.9*
CCC(=O)N1CCCC(c2nc(C)ncc2-c2ccncc2)C1 (stereo not drawn)	-8.9	.	.	.	.	.	.	.	.
COc1ccc(NC(=O)COC(=O)c2ccc3c(c2)OCO3)c(OC)c1	.	.	5.3	174.8*	.	22.2*	33.2*	28.5*	180.2*	PG9 bind DR=>67;PGV04 binding DR=i;PG126 binding DR=i;RORg DNA counter=>40
COc1ccc(C(=O)NCCNc2nc3cc(C)cc(C)c3cc2C#N)c(OC)c1	.	.	4.5	5.6	.	-2.8	.	.	.
N#Cc1nc(-c2ccccc2F)oc1N1CCCCC1	.	.	4.0	1.7	.	1.0	.	.	.
O=C(c1cccnc1)C1CCN(C(=O)Cc2ccc(Cl)cc2)CC1	-21.1	.	.	.	.	.	.	.	.
COc1ccccc1N1CCN(C(=O)/C=C/c2cc(OC)c(OC)c(OC)c2)CC1	2.2	.	.	.	16.3	.	.	.	.
O=C(/C=C/Nc1ccccc1)C(F)(F)F	7.0	-0.4	3.9	3.1	9.9	9.3*	4.0	7.1	.
COCCNC(=O)c1c[nH]c2ccc(S(=O)(=O)Nc3ccccc3F)cc2c1=O	.	.	7.1	-0.8	.	9.6*	22.2*	23.0*	.
COc1ccc(CNC(=O)CCCn2c(=S)[nH]c3cc4c(cc3c2=O)OCO4)cc1	.	.	14.4	56.4*	.	25.9*	17.0*	20.8*	35.9*	RORg DNA counter=>40
C=CCn1c(SCc2nc3ccccc3c(=O)[nH]2)nc2scc(C3CC3)c2c1=O	10.0	.	4.2	25.8*	19.6	14.7*	16.9*	28.8*	22.1*
CCn1c(=NC(=O)c2ccc(N3C(=O)CCC3=O)cc2)sc2c(OC)ccc(OC)c21	25.4	4.1	-5.2	81.8*	10.9	15.9*	30.6*	55.5*	95.7*	RORg DNA counter=i

Compound activity (PubChem)
